# Source: PubChem BioAssay (Tox21)
# A number with no mark means an inactive call. Records with an inconclusive call do not appear. Entries that show only a call come without a potency. Calls of active or inactive are those of the source. Unless noted, the call rests on the fitted dose curve.
# Legend:
# [1] = Nuclear factor erythroid 2-related factor 2/antioxidant responsive element (Nrf2/ARE) small molecule agonists: qHTS cell viability counter screen in human keratinocytes (AID 1919968; active means well fitted cell-killing curve with a large enough effect in the repeat runs; further: nearly all actives have a fitted effect of over 55% in size; further: potency means the concentration at half of the fitted maximal effect)
# Procedure, shortened: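 CellTiter-Fluor fluorescence, read 1 h after reagent, gave viability in the same wells as the ARE-luciferase assay. KeratinoSens cells (1,500/well) had 23 h compound exposure at 37 C/5% CO2 following 5 h plating.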
# [2] = Nuclear factor erythroid 2-related factor 2/antioxidant responsive element (Nrf2/ARE) small molecule agonists: luciferase reporter gene qHTS assay in human keratinocytes (AID 1919969); further: nearly all actives have a fitted effect of over 35% in size; further: potency means the concentration at half of the fitted maximal effect
# [3] = target: Gonadotropin-releasing hormone receptor (Homo sapiens) (UniProt P30968); experiment: Human gonadotropin-releasing hormone receptor (GnRHR) small molecule agonists, calcium flux assay in GnRHR-HEK293 cells (AID 1920063); further: nearly all actives have a fitted effect of over 35% in size
# Gonadotropin-releasing hormone receptor (Homo sapiens), sequence (P30968 whole entry, looked up): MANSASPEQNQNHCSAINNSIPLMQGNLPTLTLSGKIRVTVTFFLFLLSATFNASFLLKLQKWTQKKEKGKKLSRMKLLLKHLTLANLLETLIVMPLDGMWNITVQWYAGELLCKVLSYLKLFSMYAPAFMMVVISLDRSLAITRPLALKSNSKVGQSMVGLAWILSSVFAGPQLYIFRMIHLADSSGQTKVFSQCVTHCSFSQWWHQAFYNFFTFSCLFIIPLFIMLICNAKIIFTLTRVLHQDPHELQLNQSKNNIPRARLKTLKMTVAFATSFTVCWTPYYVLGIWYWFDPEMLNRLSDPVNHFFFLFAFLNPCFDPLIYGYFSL
# Procedure, shortened: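 Agonist mode: compounds at 15 concentrations, in triplicate, went onto calcium dye-loaded GnRHR-HEK293 cells. Intracellular calcium was then followed as 480/540 nm fluorescence at 1 s intervals over 3 min.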
# [4] = G protein-coupled receptor (GPCR) small molecule agonists, calcium flux assay: HEK293 wild type cell line counter screen (AID 1920065)
# Procedure, shortened: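 Calcium flux counter screen: compound added in agonist mode at 15 concentrations in triplicate to dye-loaded parental HEK293 cells. Fluorescence (480/540) read kinetically for 3 min; ATP served as positive control.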
# [5] = p53 small molecule agonists, cell-based qHTS assay with human liver microsomes (AID 1963577);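 further: p53 response element beta-lactamase reporter cells with liver microsomes plus NADPH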
# Procedure, shortened: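 With metabolic activation: human liver microsomes (0.5 mg/mL final) plus NADPH (0.5 mg/mL final) added alongside compounds to p53RE-bla cells; 16 h 37 C exposure; beta-lactamase read by LiveBLAzer fluorescence.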
# [6] = p53 small molecule agonists, cell-based qHTS assay with rat liver microsomes (AID 1963578)
# Procedure, shortened: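 Metabolic activation by rat liver microsomes and NADPH, each 0.5 mg/mL final, added right after compounds to p53RE-bla reporter cells (4,000/well, plated 5 h earlier). 16 h at 37 C, then LiveBLAzer substrate for 2 h at room temperature in the dark; fluorescence read-out.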
# [7] = p53 small molecule agonists, cell-based qHTS assay with human liver microsomes: qHTS cell viability counter screen (AID 1963579); further: nearly all actives have a fitted effect of over 45% in size
# Procedure, shortened: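 Metabolic activation used human liver microsomes and NADPH, both 0.5 mg/mL final, over 16 hours at 37 C on p53RE-bla cells (4,000/well). Cytotoxicity measured by CellTiter-Glo luminescence, 30 min at room temperature.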
# [8] = p53 small molecule agonists, cell-based qHTS assay with rat liver microsomes: qHTS cell viability counter screen (AID 1963580); further: nearly all actives have a fitted effect of over 45% in size
# Procedure, shortened: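 After the beta-lactamase ratio was read, CellTiter-Glo was added to the same wells and luminescence measured at 30 min; cells had been treated 16 h at 37 C with compounds, rat liver microsomes and NADPH (0.5 mg/mL final each).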
# [9] = p53 small molecule agonists, cell-based qHTS assay: qHTS cell viability counter screen (AID 1963581); further: nearly all actives have a fitted effect of over 45% in size; further: potency means the concentration at half of the fitted maximal effect
# Procedure, shortened: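 Counter screen read by CellTiter-Glo luminescence (ATP content, 30 min at room temperature), run in the same wells as the beta-lactamase reporter read. HCT-116 p53RE-bla cells saw compounds for 16 h at 37 C.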
# [10] = target: 5-hydroxytryptamine receptor 2A (Homo sapiens) (UniProt P28223); experiment: 5-hydroxytryptamine receptor 2A (HTR2A) small molecule antagonists, cell-based qHTS assay (AID 1963586); further: nearly all actives have a fitted effect of over 45% in size; further: potency means the concentration at half of the fitted maximal effect
# 5-hydroxytryptamine receptor 2A (Homo sapiens), sequence (P28223 whole entry, looked up): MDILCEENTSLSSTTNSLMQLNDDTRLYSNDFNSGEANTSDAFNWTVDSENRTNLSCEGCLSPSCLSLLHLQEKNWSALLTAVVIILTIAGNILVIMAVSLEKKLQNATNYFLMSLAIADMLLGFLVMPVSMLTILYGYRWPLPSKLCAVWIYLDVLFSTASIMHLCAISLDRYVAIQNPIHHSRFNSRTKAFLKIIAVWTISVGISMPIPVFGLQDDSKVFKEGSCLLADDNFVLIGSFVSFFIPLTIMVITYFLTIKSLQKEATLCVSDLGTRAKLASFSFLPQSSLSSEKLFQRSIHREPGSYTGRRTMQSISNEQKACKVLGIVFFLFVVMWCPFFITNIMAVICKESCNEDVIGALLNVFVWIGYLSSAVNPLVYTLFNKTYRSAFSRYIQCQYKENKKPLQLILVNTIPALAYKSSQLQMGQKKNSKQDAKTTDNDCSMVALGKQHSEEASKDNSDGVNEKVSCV
# Procedure, shortened: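 CHO cells stably expressing human HTR2A were plated for 18 h at 37 C, then loaded with calcium dye for 1 h. Compounds were preincubated 5 min at room temperature before DOI (4 nM solution) was added. Kinetic fluorescence was read for 3 min.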
# [11] = target: 5-hydroxytryptamine receptor 2A (Homo sapiens) (UniProt P28223); experiment: 5-hydroxytryptamine receptor 2A (HTR2A) small molecule agonists, cell-based qHTS assay (AID 1963587); further: nearly all actives have a fitted effect of over 30% in size
# Procedure, shortened: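 CHO cells stably expressing human HTR2A, plated 18 h, loaded with calcium dye 1 h at 37 C. Agonist mode: compounds added and intracellular calcium fluorescence recorded kinetically for 2 min at 1 sec intervals.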
# [12] = target: Muscarinic acetylcholine receptor M1 (Homo sapiens) (UniProt P11229); experiment: Cholinergic receptor muscarinic 1 (CHRM1) small molecule antagonists, cell-based qHTS assay (AID 1963588); further: nearly all actives have a fitted effect of over 40% in size
# Muscarinic acetylcholine receptor M1 (Homo sapiens), sequence (P11229 whole entry, looked up): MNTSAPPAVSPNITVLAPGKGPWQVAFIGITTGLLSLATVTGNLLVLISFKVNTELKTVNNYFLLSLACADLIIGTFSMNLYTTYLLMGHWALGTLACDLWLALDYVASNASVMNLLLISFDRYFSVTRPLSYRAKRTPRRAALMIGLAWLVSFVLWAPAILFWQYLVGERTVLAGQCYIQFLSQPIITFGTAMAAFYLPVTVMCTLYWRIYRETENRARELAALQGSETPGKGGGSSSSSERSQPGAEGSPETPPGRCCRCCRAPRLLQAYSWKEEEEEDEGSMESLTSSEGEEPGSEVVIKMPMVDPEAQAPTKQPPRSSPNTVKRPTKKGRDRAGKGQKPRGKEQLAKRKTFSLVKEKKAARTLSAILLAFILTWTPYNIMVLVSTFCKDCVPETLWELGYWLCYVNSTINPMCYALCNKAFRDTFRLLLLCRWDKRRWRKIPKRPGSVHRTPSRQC
# Procedure, shortened: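 Compounds were tested at 15 concentrations in three independent runs. Dye-loaded CHRM1-CHO cells were exposed 5 min at room temperature before stimulation by acetylcholine added at 50nM. Intracellular calcium was read kinetically on FDSS for 3 min.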
# [13] = target: Muscarinic acetylcholine receptor M1 (Homo sapiens) (UniProt P11229); experiment: Cholinergic receptor muscarinic 1 (CHRM1) small molecule agonists, cell-based qHTS assay (AID 1963589); further: nearly all actives have a fitted effect of over 35% in size
# Procedure, shortened: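 Agonist-mode calcium-flux screen: compounds at 15 concentrations, three independent runs, were pin-transferred onto dye-loaded human CHRM1-CHO cells. Fluorescence was then recorded kinetically every second over minutes.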
# [14] = cAMP Responsive Elements (CRE) small molecule agonists, cell-based qHTS assay (AID 1963590)
# Procedure, shortened: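 Agonist mode: compound added to CRE-bla HEK 293T cells (2,000/well, 18 h after plating) for 3 h at 37 C/5% CO2. Reporter activity detected via FRET beta-lactamase substrate, 2 h room-temperature loading.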
# [15] = cAMP Responsive Elements (CRE) small molecule antagonists, cell-based qHTS assay (AID 1963591; active means well fitted inhibition curve with a large enough effect in the signal ratio in the repeat runs, not every such curve was filed as active; the % refers to the signal ratio)
# Procedure, shortened: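 Antagonist mode: compounds are added alongside the adenylyl cyclase activator NKH477 (0.25 uM final) to CRE-bla HEK293T cells for 3 h. LiveBLAzer FRET substrate, 2 h at room temperature, reports bla expression.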
# [16] = target: Beta-2 adrenergic receptor (Homo sapiens) (UniProt P07550); experiment: Adrenergic beta2 receptor (ADRB2) small molecule antagonists, cell-based qHTS assay (AID 1963592); further: series mostly up to about 92 µM; nearly all actives have a fitted effect of over 50% in size
# Beta-2 adrenergic receptor (Homo sapiens), sequence (P07550 whole entry, looked up): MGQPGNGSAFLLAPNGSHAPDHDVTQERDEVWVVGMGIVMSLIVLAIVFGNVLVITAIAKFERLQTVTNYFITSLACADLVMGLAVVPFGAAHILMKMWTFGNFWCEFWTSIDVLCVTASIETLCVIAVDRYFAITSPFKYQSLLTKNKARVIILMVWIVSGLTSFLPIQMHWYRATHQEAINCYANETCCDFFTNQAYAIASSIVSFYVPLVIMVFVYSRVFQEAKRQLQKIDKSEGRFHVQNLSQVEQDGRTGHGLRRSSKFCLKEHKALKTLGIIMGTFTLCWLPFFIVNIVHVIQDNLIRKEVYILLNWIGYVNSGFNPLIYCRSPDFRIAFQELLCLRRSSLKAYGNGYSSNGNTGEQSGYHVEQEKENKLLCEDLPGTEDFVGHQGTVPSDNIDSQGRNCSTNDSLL
# Procedure, shortened: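 Assay format: CHO-ADRB2 cells, 18-20hr seeding at 37C/5% CO2, then compound plus 1nM isoproterenol agonist mix for 0.5hr RT. Homogeneous time-resolved fluorescence cAMP detection after 1hr, expressed as 665/615 nm ratio.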
# [17] = target: D(2) dopamine receptor (Homo sapiens) (UniProt P14416); experiment: Dopamine D2 receptor (DRD2) small molecule antagonists, cell-based qHTS assay (AID 1963595; active means well fitted inhibition curve with a large enough effect in the signal ratio in the repeat runs, with a control signal flat; the % refers to the signal ratio)
# D(2) dopamine receptor (Homo sapiens), sequence (P14416 whole entry, looked up): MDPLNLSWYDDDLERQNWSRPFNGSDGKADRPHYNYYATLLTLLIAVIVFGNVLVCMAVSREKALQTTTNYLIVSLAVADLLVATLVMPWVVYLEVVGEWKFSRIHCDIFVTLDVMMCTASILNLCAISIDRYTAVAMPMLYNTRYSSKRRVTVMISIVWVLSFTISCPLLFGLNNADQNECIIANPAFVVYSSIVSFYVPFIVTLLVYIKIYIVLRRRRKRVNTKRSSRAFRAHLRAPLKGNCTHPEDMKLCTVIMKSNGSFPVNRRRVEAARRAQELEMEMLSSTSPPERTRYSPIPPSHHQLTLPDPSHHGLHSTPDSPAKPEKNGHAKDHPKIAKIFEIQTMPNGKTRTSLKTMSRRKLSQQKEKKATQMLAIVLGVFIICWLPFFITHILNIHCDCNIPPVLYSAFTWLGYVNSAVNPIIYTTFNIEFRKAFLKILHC
# Procedure, shortened: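 DRD2-HEK293; 0.1 mM Ro20-1724; cpd 10 min RT; NKH477 200 nM + quinpirole 12 nM, 30 min RT; HTRF cAMP (cAMP-d2/anti-cAMP cryptate), 665/620 nm ratio after 1 h.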
# [18] = p53 small molecule agonists, cell-based qHTS assay (AID 1963582; active means well fitted activation curve with a large enough effect in the signal ratio in the repeat runs, not every such curve was filed as active; the % refers to the signal ratio)
# Procedure, shortened: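 Read-out is beta-lactamase FRET fluorescence after 2 h at room temperature with LiveBLAzer B/G substrate. p53 response element-bla cells were treated 16 h at 37 C with compounds in DMSO, added 5 h after seeding.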
# [19] = target: Beta-2 adrenergic receptor (Homo sapiens) (UniProt P07550); experiment: Adrenergic beta2 receptor (ADRB2) small molecule agonists, cell-based qHTS assay (AID 1963593);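 further: CHO cells stably overexpressing human ADRB2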
# Procedure, shortened: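 CHO cells stably over-expressing ADRB2 were plated overnight at 37C, then dosed with compounds plus a stimulation mix containing 100uM IBMX and 25uM Ro-20-1724 for 0.5hr at room temperature. cAMP was measured by HTRF competition, 1hr.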
# [20] = target: D(2) dopamine receptor (Homo sapiens) (UniProt P14416); experiment: Dopamine D2 receptor (DRD2) small molecule agonists, cell-based qHTS assay (AID 1963594); further: nearly all actives have a fitted effect of over 35% in size
# Procedure, shortened: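 HEK293 cells stably expressing human DRD2, pre-treated with PDE inhibitor Ro20-1724 (0.1 mM final) and compound 10 min at room temperature, then stimulated with NKH477 (200nM […]) for 30 min. cAMP read by HTRF (665/620 nm).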
SMILES,Potency [1],Potency [2],Potency [3],outcome [4],Potency [5],Potency [6],Potency [7],Potency [8],Potency [9],Potency [10],Potency [11],Potency [12],Potency [13],Potency [14],Potency [15],Potency [16],Potency [17],Potency [18],Potency [19],Potency [20]
O=C1O[C@@H]2[C@@H](O)[C@H](O)O[C@@H]2[C@H]1O,inactive,inactive,inactive,inactive,inactive,inactive,inactive,inactive,inactive,inactive,inactive,inactive,inactive,inactive,inactive,inactive,inactive,–,–,–
CNCCc1ccccn1,inactive,inactive,inactive,inactive,inactive,inactive,inactive,inactive,inactive,–,–,–,–,inactive,inactive,inactive,inactive,inactive,inactive,inactive
CCC(Cc1ccccc1)(C(=O)c1ccc(N2CCOCC2)cc1)N(C)C (stereo not drawn),inactive,68.6 µM (active),inactive,inactive,inactive,inactive,inactive,inactive,inactive,inactive,inactive,–,inactive,–,–,–,–,inactive,inactive,inactive
O=C(c1ccccc1)c1ccc(Cl)cc1,inactive,61.1 µM (active),inactive,inactive,inactive,inactive,inactive,inactive,inactive,–,inactive,–,inactive,–,inactive,–,inactive,–,–,inactive
COc1ccccc1OCC(O)COC(N)=O (stereo not drawn),inactive,inactive,inactive,inactive,inactive,inactive,inactive,inactive,inactive,–,–,–,–,inactive,inactive,inactive,inactive,inactive,inactive,inactive
CC(C)(O)c1ccccc1CC[C@@H](SCC1(CC(=O)O)CC1)c1cccc(/C=C/c2ccc3ccc(Cl)cc3n2)c1,inactive,inactive,inactive,inactive,inactive,inactive,inactive,inactive,inactive,–,–,–,–,inactive,inactive,inactive,–,inactive,–,inactive
NCCCC[C@H](N[C@@H](CCc1ccccc1)C(=O)O)C(=O)N1CCC[C@H]1C(=O)O,inactive,inactive,inactive,inactive,inactive,inactive,inactive,inactive,inactive,–,–,–,–,inactive,inactive,inactive,inactive,inactive,inactive,inactive
COCCOCCOCCOC,inactive,inactive,inactive,inactive,inactive,inactive,inactive,inactive,–,inactive,inactive,inactive,inactive,inactive,inactive,inactive,inactive,inactive,–,inactive
N=C(N)c1ccc(OCCCOc2ccc(C(=N)N)cc2)cc1,inactive,inactive,inactive,inactive,inactive,inactive,inactive,inactive,inactive,inactive,inactive,inactive,inactive,inactive,inactive,inactive,–,–,inactive,–
CC(C)(O)c1coc(S(=O)(=O)NC(=O)Nc2c3c(cc4c2CCC4)CCC3)c1,inactive,61.1 µM (active),inactive,inactive,inactive,inactive,inactive,inactive,inactive,–,inactive,inactive,–,–,inactive,inactive,inactive,inactive,inactive,inactive
CCCCOCCOC(=O)COc1cc(Cl)c(Cl)cc1Cl,inactive,inactive,inactive,inactive,inactive,inactive,inactive,inactive,inactive,9.42 µM (active),inactive,–,–,–,inactive,inactive,inactive,inactive,–,inactive
CC(C)(C)c1cc(CCC(=O)NN)cc(C(C)(C)C)c1O,inactive,inactive,inactive,inactive,inactive,inactive,inactive,inactive,inactive,inactive,inactive,inactive,inactive,inactive,inactive,inactive,–,–,–,inactive
NS(=O)(=O)c1cc(C(=O)NN2C[C@H]3[C@H]4CCC(C4)[C@H]3C2)ccc1Cl,inactive,inactive,inactive,inactive,inactive,inactive,inactive,inactive,inactive,–,inactive,–,inactive,–,–,inactive,inactive,–,inactive,inactive
O=c1[nH]c(=O)n([C@H]2O[C@H](CO)[C@@H](O)[C@@H]2O)cc1/C=C\Br,inactive,inactive,inactive,inactive,inactive,inactive,inactive,inactive,inactive,–,inactive,inactive,inactive,–,inactive,–,inactive,inactive,–,inactive
Cc1c(C2(c3cc(Br)c(O)c(Br)c3C)OS(=O)(=O)c3ccccc32)cc(Br)c(O)c1Br,21 µM (active),inactive,inactive,inactive,inactive,inactive,inactive,inactive,22.3 µM (active),inactive,inactive,inactive,inactive,inactive,–,–,–,–,–,–
